# Screening results (PubChem BioAssay)
# HepG2 tox: kills HepG2 cells in TGF-b inhibitor counter-screen; HepG2 CAGA-GFP viability, ATP luminescence, 18 h; Potency, µM (titrated, usually from 46.1 µM), inactives show top-dose activity change, negative = cytotoxicity, actives largely listed as cytotoxic; 410,000 compounds, 0.76% hits
#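 CellTiter-Glo luminescence gave cytotoxicity after 18 hours at 37 degrees C. The cells were HepG2 CAGA-GFP in 1% FBS DMEM, stimulated with 500 pg/mL TGF-beta after compound addition. %Activity was normalised to no-cell wells (complete cell-killing) and DMSO (no toxicity), and curves were fitted and classified.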
# DT40 TDP1 CPT: DT40-hTDP1 cell growth loss with CPT; chicken DT40 Tdp1-/-;hTDP1 cells + 20 nM CPT, ATP luminescence, 48 h; Potency, µM (highest dose often 46.2 µM), for the others: top-dose activity change, negative = growth inhibition, hits mostly inhibitors; 420,000 compounds, 12% hits; further: on the % scale 0 is the no-effect control and ±100 the full control effect; nearly all actives have a fitted effect of over 55% in size
#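 Chicken DT40 Tdp1-/- cells complemented with human TDP1, 400 cells/well, exposed to compounds plus 20 nM camptothecin for at least 48 h at 37 C; viability read as ATP content by CellTiter-Glo luminescence.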
# TDP1 cell noCPT: qHTS for Inhibitors of human tyrosyl-DNA phosphodiesterase 1 (TDP1): qHTS in cells in absence of CPT. DT40 Tdp1-/- hTDP1 cells, no CPT, ATP luminescence, 48 h. Potency, µM (titrated, usually from 46.2 µM), for the others: at the top dose activity change, negative = growth inhibition, most hits filed as inhibitors. 420,000 compounds, 15% hits; further: on the % scale 0 is the no-effect control and ±100 the full control effect; nearly all actives have a fitted effect of over 55% in size
#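 Cells were dispensed at 400 per well, compounds added by pin tool, plates incubated ≥48 hr at 37 °C, then CellTiter-Glo added for 30 min at room temperature before luminescence reading. Line: DT40 Tdp1-/- complemented with hTDP1; camptothecin omitted.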
# TGFb SMAD3 inh: TGF-b pathway inhibition | HepG2 CAGA-GFP TGF-b/SMAD3 reporter, GFP fluorescence, 18 h; TGF-beta stimulated, 500 pg/mL final | Potency, µM (doses to about 46.1 µM), without a hit: at the highest dose activity, negative = inhibition, usual class: inhibitors | 410,000 compounds, 1.2% hits | AID 588855; further: on the % scale 0 is the no-effect control and ±100 the full control effect; nearly all actives have a fitted effect of over 65% in size
#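 Per well, imaged GFP fluorescence of HEPG2 CAGA-GFP cells gives the signal; cells get compound, then TGF-beta (500 pg/mL final), 18 h at 37 degrees C; %Activity versus -TGF-beta and +DMSO controls.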
# ATXN viability: cell viability loss in ATXN counter-screen. S2 cells (HEK-293 line with an ATXN2-luciferase reporter) viability, CellTiter-Fluor protease fluorescence, 24 h. Potency, µM (top dose mostly 56.7 µM), usual class: cytotoxic. 400,000 compounds, 0.49% hits; further: nearly all actives have a fitted effect of over 40% in size
# ATXN2 expr inh: inhibitors of ATXN2 expression | 360,000 compounds, 0.72% hits | HEK-293 ATXN2-luciferase reporter, luminescence, 24 h | Potency, µM (highest dose often 57 µM), inactives show at the top dose activity change, negative = inhibition, hits mostly inhibitors; further: on the % scale 0 is the no-effect control and ±100 the full control effect; nearly all actives have a fitted effect of over 55% in size
#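 ATXN2-luciferase reporter cells (luciferase flanked by upstream and downstream ATXN2 gene portions) were treated 24 h at 37 °C with compounds at up to 57 uM. SteadyGlo luminescence gave expression; GF-AFC fluorescence gave viability.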
# * marks the source's active call; other numbers are inactive results; i = inactive; u = inconclusive; x = no result shown; ! = not confirmed by another sample; [ ] = another dose, or the depositor's remark. Compounds with a hit are over-represented: about 17% of the library has one in this group of screens. The call rests on the fitted dose curve; in most records, active means well fitted curve in the direction sought with a large enough effect; inconclusive means small, poorly fitted or top-dose-only effect, or another doubt; inactive means no such curve, though single readings can be large; an effect the other way counts as inactive or inconclusive. Potency means the concentration at half of the fitted maximal effect.
SMILES,HepG2 tox,DT40 TDP1 CPT,TDP1 cell noCPT,TGFb SMAD3 inh,ATXN viability,ATXN2 expr inh
COc1ccc(N2C(=S)NC3c4cc(Cl)ccc4OC2(C)C3C(=O)N(C)C)cc1 (centres undefined),-3%,29µM*,u,5%,i,-7%
COc1ccc(OC)c(-c2cc(Cl)c3c(c2)CC(CNC(=O)c2cccnc2SC)O3)c1 (centres undefined),x,3%[9.04 µM],u,x,i,x
CC(C)NC(=O)C1=CC(c2ccc3c(c2)OCO3)=NS(=O)(=O)N1C,0%,1%,-6%,-22%,i,1%
COCCCNC(=S)N1CCN(c2nc(-c3ccc(Cl)cc3)cs2)CC1,-34%,u,18µM*,-20%,i,x
Cc1ccc(S(=O)(=O)c2cn(CC(=O)Nc3ccccc3)c3cc4c(cc3c2=O)OCO4)cc1,-11%,-1%,-9%,-14%,i,7%
CC(=O)c1sc(NC(=O)c2ccc(F)c(S(=O)(=O)N3CCOCC3)c2)nc1C,-33%,-18%,-12%,-1%,i,28%
CCOC(=O)C1=C[C@@H](C)N(S(=O)(=O)c2ccc(C)cc2)[C@H]1c1ccccc1,-16%,u,u,u,u,-18%
COc1ccccc1NC(=S)NCCc1ccccc1,-22%,-4%,21µM*,u,i,28%
O=C(COc1ccc([N+](=O)[O-])cc1)NNC(=O)Nc1cccc(F)c1,23%,-10%,-19%,-29%,u,6%
Cc1ccc(N(C(=O)c2snc(C(N)=O)c2N)C(C(=O)NCC2CCCO2)c2ccc3ncccc3c2)cc1 (centres undefined),-50%,u,-28%,-20%,i,-4%
CC(C)n1nc(C(=O)Nc2cccc(S(=O)(=O)N3CCCCC3)c2)c2ccccc2c1=O,-6%,13µM*,-28%,6%,i,0%
NC(=O)CSc1ncc2c(n1)-c1ccccc1N(Cc1ccccc1)S2(=O)=O,3%,-25%,-8%,2%,i,2%
CCN1C(=O)C2CCCCN2c2ccc(C(=O)NCCOC)cc21 (centres undefined),1%,21%,5%,-2%,i,x
O=C(NCc1cc(Cl)cc(Cl)c1)c1csc(COCCO)n1,8%,-25%,-13%,7%,i,1%
CC(C)Cc1nc(N2CCN(C(=O)C(C)C)CC2)c(C#N)c2c1CCC2,-37%,21µM*,u,u,i,-14%
COc1ccc(CNC(=O)c2ccc(-c3c(C)noc3C)c3ccoc23)cc1OC,-27%,u,u,14%,i,30%
Cc1ccc(N2C(=O)C(CN3CCCC3)C2c2ccccc2)cc1 (centres undefined),-11%,21µM*,23µM*,1%,i,-32%
CC(C)Oc1cccc(C(=O)NC(=S)Nc2ccc(N3CCN(C)CC3)cc2)c1,-12%,u,u,7%,u,x
CCOc1ccc(NC(=O)N2CCC(c3nc4ccccc4o3)CC2)cc1,19%,u,u,-15%,i,-19%
O=C(O)C(Cc1c[nH]c2ccccc12)N1CCS(=O)(=O)CC1 (centres undefined),5%,-2%,-2%,1%,u,-23%
O=C(NCC(c1cccs1)N1CCOCC1)C1CCN(S(=O)(=O)c2c(Cl)cccc2Cl)CC1 (centres undefined),12%,u,u,-6%,i,1%
Cc1cccc(-c2cc3nc(C)cc(NCCCn4ccnc4)n3n2)c1,-36%,u,23µM*,-12%,u,-7%
Cc1cccc(OC(C)C(=O)Nc2ccc(S(=O)(=O)N3CCCC3)cc2)c1 (centres undefined),-9%,u,u,-22%,i,u
Cc1c(O)cccc1C(=O)N[C@@H](CSc1ccccc1)[C@H](O)CN1C[C@H]2CCCC[C@H]2C[C@H]1C(=O)NC(C)(C)C,16µM*!,9.2µM*!,23µM*!,u,11µM*,20µM*!
CCCCN1C(=O)c2ccc(C(=O)Nc3ccc(C)c(S(=O)(=O)N(C)C)c3)cc2C1=O,-19%,u,16µM*,-23%,u,1%
SMILES,HepG2 tox,DT40 TDP1 CPT,TDP1 cell noCPT,TGFb SMAD3 inh,ATXN viability,ATXN2 expr inh
CN(CCc1ccc(Cl)c(Cl)c1)CC(O)COc1ccc(NS(C)(=O)=O)cc1 (centres undefined),x,18µM*,23µM*,x,x,x
CC(=O)Nc1ccc(S(=O)(=O)N(Cc2ccccc2)Cc2ccccc2)cc1,-33%,u,16µM*,u,x,x
COc1ccc(NC(=O)CN(C)C(=O)c2ccc(NS(=O)(=O)c3cccc([N+](=O)[O-])c3)cc2)cc1,-4%,u,-23%,-5%,i,-5%
Cc1ccc(S(=O)(=O)NN=C2C3CC4CC(C3)CC2C4)cc1,-12%,7%,1%,-3%,i,0%
CC(C)(C)n1nnnc1C(c1cccs1)N(Cc1ccccc1)Cc1ccco1 (centres undefined),-2%,u,16µM*,u,i,-21%
CC(NC(=O)C(Cc1ccccc1)=NO)c1ccccc1 (centres undefined),-17%,21µM*,23µM*,-2%,i,-3%
O=C(CCS(=O)(=O)Cc1ccccc1)NCCc1ccccc1,19%,13%,-6%,0%,i,-10%
CC(C)(C)c1ccc(-c2noc(CCC(=O)Nc3cccc(Cl)c3)n2)cc1,-16%,u,u,-8%,i,u
Nc1ccn(CC(=O)NCCNc2ccc([N+](=O)[O-])cn2)c(=O)n1,-12%,u,-8%,1%,i,3%
CC1CC(C)CN(S(=O)(=O)c2cc3c4c(c2)CCC(=O)N4CCC3)C1 (centres undefined),-2%,u,18µM*,-11%,i,-16%
COc1cccc(N2CCN(C(=O)c3c(C)oc4ncnc(N5CCCCC5)c34)CC2)c1,-17%,u,18µM*,u,i,-25%
Cc1ccc(O)c(C=Nc2cc(C)ccc2O)c1,-6%,5.8µM*,5.2µM*,-1%,i,61%
O=[N+]([O-])c1cccnc1N1CCC(c2cc(-c3ccc(Cl)cc3)n[nH]2)CC1,36%,21µM*,21µM*,u,u,u
COc1cccc(C2=NN(C(C)=O)C(c3cn(-c4ccccc4)nc3-c3cccs3)C2)c1 (centres undefined),-2%,5%,13%,12%,i,9%
